Data taken from paper PMC7862700, “An all-to-all approach to the identification of sequence-specific readers for epigenetic DNA modifications on cytosine”.

Assays:
Assay in all cases: DAPPL (digital affinity profiling via proximity ligation, sequencing); 10 mM Tris-HCl pH 7.5, 50 mM NaCl, 1 mM DTT, 4% glycerol, room temperature, 30 min; GST-TFs on glutathione beads, 16-mer random dsDNA library, 0.1% formaldehyde crosslink after washing; high values mean tight binding
Conditions in all cases: protein: recombinant; tags: N-terminal GST; dsDNA, one strand shown
FLI1 = molecular target: T1, FLI1 (Homo sapiens, UniProt Q01543 1-452)
T1 sequence: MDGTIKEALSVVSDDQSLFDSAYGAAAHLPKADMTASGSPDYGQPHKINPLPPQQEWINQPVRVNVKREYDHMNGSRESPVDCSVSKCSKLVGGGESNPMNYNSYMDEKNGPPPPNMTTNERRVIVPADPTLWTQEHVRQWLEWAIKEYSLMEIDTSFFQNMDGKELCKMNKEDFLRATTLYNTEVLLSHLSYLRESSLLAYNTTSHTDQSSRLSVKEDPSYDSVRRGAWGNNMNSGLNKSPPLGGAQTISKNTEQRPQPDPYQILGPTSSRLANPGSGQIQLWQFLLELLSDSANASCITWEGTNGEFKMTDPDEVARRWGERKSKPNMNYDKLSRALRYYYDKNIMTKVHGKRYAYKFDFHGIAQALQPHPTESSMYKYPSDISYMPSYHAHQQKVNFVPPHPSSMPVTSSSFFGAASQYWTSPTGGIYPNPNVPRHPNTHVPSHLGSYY
Outline: (§1)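 Human transcription factors fused to GST were expressed in yeast, captured on glutathione beads, given DNA barcodes and pooled with a GST-only negative control. Pools were incubated with 200 nmole of a 16-mer random double-stranded DNA library in Tris/NaCl/DTT/glycerol buffer at room temperature for 30 min. They were then washed, crosslinked with 0.1% formaldehyde, proximity-ligated (BsaI/T4 ligase, 1 h, 37 °C), PCR-amplified and sequenced on an Illumina NextSeq500. Binding signal is each 6-mer's read frequency for a factor divided by its frequency for the GST control.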

ELK1 = molecular target: T2, ELK1 (Homo sapiens, UniProt P19419 1-428)
T2 sequence: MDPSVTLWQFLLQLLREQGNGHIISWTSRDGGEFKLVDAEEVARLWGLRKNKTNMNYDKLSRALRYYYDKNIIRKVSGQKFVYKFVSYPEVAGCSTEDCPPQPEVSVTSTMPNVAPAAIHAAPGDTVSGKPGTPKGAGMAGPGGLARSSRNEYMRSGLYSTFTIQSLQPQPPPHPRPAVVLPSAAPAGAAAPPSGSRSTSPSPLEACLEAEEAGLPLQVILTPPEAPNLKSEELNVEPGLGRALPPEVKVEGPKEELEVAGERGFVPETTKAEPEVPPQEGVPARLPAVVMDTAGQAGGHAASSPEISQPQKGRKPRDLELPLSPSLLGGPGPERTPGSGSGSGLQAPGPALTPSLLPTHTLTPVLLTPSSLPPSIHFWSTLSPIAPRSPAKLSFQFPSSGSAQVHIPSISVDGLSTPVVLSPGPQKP
Outline: as §1

GABPA = molecular target: T3, GABPA (Homo sapiens, UniProt Q06546 1-454)
T3 sequence: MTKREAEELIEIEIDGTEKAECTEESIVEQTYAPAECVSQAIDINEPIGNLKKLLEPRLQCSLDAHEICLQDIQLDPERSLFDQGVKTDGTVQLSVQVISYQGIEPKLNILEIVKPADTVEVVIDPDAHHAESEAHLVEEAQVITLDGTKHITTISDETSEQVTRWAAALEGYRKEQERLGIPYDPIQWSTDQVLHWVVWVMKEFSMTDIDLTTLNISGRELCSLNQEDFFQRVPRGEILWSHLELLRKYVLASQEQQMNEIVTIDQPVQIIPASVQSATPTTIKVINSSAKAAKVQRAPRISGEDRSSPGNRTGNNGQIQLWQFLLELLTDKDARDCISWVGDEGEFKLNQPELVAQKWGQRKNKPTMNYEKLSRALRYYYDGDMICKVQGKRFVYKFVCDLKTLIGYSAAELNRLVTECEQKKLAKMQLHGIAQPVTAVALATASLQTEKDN
Outline: as §1

ERG = molecular target: T4, ERG (Homo sapiens, UniProt P11308 1-479)
T4 sequence: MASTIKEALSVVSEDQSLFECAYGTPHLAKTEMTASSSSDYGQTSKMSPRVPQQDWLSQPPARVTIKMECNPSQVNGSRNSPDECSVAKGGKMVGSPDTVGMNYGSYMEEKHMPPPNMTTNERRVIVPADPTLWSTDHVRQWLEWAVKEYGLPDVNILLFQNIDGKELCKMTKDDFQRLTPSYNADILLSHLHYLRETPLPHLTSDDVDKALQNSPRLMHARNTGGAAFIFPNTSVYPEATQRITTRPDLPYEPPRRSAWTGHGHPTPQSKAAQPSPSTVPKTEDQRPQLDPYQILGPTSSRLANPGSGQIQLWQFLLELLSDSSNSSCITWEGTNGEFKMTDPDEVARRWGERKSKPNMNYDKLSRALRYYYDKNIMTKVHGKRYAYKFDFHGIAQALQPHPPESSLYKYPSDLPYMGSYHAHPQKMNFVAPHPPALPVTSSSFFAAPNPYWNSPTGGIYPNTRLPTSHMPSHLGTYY
Outline: as §1

ELF1 = ELF1 (Homo sapiens, UniProt P32519 1-619)
ELF1, sequence (P32519 whole entry): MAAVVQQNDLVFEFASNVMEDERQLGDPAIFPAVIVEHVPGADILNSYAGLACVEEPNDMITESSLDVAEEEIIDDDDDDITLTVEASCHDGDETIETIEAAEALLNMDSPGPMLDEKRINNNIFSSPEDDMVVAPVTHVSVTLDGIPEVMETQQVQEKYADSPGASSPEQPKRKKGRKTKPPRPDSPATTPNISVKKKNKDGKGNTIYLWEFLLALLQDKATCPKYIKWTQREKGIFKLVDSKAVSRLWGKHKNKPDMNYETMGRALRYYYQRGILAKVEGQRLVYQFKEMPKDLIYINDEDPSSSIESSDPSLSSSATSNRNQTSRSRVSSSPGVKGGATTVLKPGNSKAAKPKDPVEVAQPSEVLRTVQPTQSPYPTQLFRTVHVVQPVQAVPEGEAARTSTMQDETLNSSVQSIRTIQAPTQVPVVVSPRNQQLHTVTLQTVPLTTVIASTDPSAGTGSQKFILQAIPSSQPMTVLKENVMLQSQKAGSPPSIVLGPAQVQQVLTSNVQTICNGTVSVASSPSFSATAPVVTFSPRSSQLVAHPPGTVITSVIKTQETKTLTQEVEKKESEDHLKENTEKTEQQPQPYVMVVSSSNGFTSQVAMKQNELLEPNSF
Outline: as §1

EHF = molecular target: T5, EHF (Homo sapiens, UniProt Q9NZC4 1-300)
T5 sequence: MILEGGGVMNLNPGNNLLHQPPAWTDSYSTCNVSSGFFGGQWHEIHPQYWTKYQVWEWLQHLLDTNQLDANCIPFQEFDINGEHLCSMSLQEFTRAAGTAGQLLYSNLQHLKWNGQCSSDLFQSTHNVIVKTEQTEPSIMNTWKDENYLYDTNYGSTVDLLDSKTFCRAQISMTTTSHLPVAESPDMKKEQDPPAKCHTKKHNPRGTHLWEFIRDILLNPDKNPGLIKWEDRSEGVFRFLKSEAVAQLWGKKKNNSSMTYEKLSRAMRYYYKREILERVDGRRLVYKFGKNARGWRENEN
Outline: as §1

SPI1 = SPI1 (Homo sapiens, UniProt P17947 1-270)
Outline: as §1

SPIB = SPIB (Homo sapiens, UniProt Q01892 1-262)
SPIB, sequence (Q01892 whole entry): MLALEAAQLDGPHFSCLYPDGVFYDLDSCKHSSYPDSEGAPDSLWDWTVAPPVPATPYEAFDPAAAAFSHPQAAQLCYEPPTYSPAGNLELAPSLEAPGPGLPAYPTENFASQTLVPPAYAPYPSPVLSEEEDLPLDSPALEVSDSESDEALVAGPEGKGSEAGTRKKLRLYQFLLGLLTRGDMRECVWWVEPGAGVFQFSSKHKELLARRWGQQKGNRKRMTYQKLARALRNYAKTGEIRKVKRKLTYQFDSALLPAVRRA
Outline: as §1

ELK3 = molecular target: T6, ELK3 (Homo sapiens, UniProt P41970 1-407)
T6 sequence: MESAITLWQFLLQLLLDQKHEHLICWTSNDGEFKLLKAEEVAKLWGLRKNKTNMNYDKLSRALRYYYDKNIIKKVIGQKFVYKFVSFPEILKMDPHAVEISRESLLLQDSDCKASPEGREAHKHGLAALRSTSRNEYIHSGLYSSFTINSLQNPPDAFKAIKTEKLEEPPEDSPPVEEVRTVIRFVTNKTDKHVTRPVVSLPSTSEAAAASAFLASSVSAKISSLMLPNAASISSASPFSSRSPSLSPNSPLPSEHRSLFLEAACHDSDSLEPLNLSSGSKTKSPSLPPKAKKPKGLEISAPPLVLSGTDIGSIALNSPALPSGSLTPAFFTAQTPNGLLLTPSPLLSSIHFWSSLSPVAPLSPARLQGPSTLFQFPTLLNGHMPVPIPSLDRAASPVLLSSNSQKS
Outline: as §1

Sequence	binding signal (FLI1)	binding signal (ELK1)	binding signal (GABPA)	binding signal (ERG)	binding signal (ELF1)	binding signal (EHF)	binding signal (SPI1)	binding signal (SPIB)	binding signal (ELK3)
TGTCAC	1.15 fold enrichment (6-mer frequency, TF over GST control)	1.11 fold enrichment (6-mer frequency, TF over GST control)	1.22 fold enrichment (6-mer frequency, TF over GST control)	1.11 fold enrichment (6-mer frequency, TF over GST control)	1.23 fold enrichment (6-mer frequency, TF over GST control)	1.22 fold enrichment (6-mer frequency, TF over GST control)	1.21 fold enrichment (6-mer frequency, TF over GST control)	1.31 fold enrichment (6-mer frequency, TF over GST control)	1.2 fold enrichment (6-mer frequency, TF over GST control)
AGGAAA	1.32 fold enrichment (6-mer frequency, TF over GST control)	1.28 fold enrichment (6-mer frequency, TF over GST control)	1.31 fold enrichment (6-mer frequency, TF over GST control)	1.62 fold enrichment (6-mer frequency, TF over GST control)	1.27 fold enrichment (6-mer frequency, TF over GST control)	1.63 fold enrichment (6-mer frequency, TF over GST control)	1.43 fold enrichment (6-mer frequency, TF over GST control)	1.49 fold enrichment (6-mer frequency, TF over GST control)	1.34 fold enrichment (6-mer frequency, TF over GST control)
TTAATC	1.28 fold enrichment (6-mer frequency, TF over GST control)	1.21 fold enrichment (6-mer frequency, TF over GST control)	1.2 fold enrichment (6-mer frequency, TF over GST control)	1.17 fold enrichment (6-mer frequency, TF over GST control)	1.2 fold enrichment (6-mer frequency, TF over GST control)	1.22 fold enrichment (6-mer frequency, TF over GST control)	1.21 fold enrichment (6-mer frequency, TF over GST control)	1.31 fold enrichment (6-mer frequency, TF over GST control)	1.31 fold enrichment (6-mer frequency, TF over GST control)
TTCGCA	1.23 fold enrichment (6-mer frequency, TF over GST control)	1.36 fold enrichment (6-mer frequency, TF over GST control)	1.33 fold enrichment (6-mer frequency, TF over GST control)	1.29 fold enrichment (6-mer frequency, TF over GST control)	1.27 fold enrichment (6-mer frequency, TF over GST control)	1.34 fold enrichment (6-mer frequency, TF over GST control)	1.32 fold enrichment (6-mer frequency, TF over GST control)	1.46 fold enrichment (6-mer frequency, TF over GST control)	1.25 fold enrichment (6-mer frequency, TF over GST control)
